# Source: PubChem BioAssay (EPA / NIEHS)
# Records with an inconclusive call do not appear. Activity calls are given as the source filed them. Rule for the calls, unless noted: active = hit-call score of the fitted dose curve at least 0.9, where 1 is the maximum; inconclusive = response in the unintended direction; inactive = score below 0.9.
# Experiments:
# [1] = NVS_IC_rCaBTZCHL: NovaScreen (NVS) Ion Channel Assay for Calcium Channel, Type L, Benzothiazepine Site (CaBTZCHL) (AID 2283337)
# Procedure, shortened: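 Benzothiazepine-site binding was assessed in a tissue-derived, cell-free rat cortical membrane system. After 1.5 h exposure, radioactivity retained on filters was quantified by scintillation; positive and negative controls accompanied every plate.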
# [2] = CEETOX_H295R_ESTRADIOL: CeeTox H295R High-throughput Steroidogenesis Assay for Estradiol (AID 2283440; active = hit-call score of the fitted dose curve at least 0.9, where 1 is the maximum; inactive = score below 0.9;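 note: estradiol secreted into medium quantified by LC-MS/MS after dansyl derivatisation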); settings: actives raise or lower the signal
# Procedure, shortened: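 Readout is estradiol in conditioned medium, quantified by reverse-phase HPLC-MS/MS against a 7-point standard curve. Cells: H295R, forskolin-stimulated, then dosed 48 h in 0.1% DMSO; activity fitted in both directions relative to DMSO.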
# [3] = CEETOX_H295R_ESTRONE: CeeTox H295R High-throughput Steroidogenesis Assay for Estrone (AID 2283441; active = hit-call score of the fitted dose curve at least 0.9, where 1 is the maximum; inactive = score below 0.9;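 note: estrone secreted into medium measured by LC-MS/MS after dansyl derivatization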); settings: actives raise or lower the signal
# Procedure, shortened: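 Forskolin-stimulated H295R cells are treated 48 h with chemical, and estrone in the medium is measured by LC-MS/MS. Activity is fitted in both directions relative to DMSO controls, with chemicals diluted until MTT viability reaches at least 70%.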
# [4] = molecular target: mouse Estrogen Receptor alpha (Era), Esr1 (gene 13982) (UniProt P19785); assay: NVS_NR_mERa: NovaScreen (NVS) Nuclear Receptor Binding Assay for mouse Estrogen Receptor alpha (Era) (AID 2283378);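 note: hit means loss of bound radioligand signal relative to DMSO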
# Chain of mouse Estrogen Receptor alpha (Era), Esr1 (gene 13982) (P19785 whole entry, looked up): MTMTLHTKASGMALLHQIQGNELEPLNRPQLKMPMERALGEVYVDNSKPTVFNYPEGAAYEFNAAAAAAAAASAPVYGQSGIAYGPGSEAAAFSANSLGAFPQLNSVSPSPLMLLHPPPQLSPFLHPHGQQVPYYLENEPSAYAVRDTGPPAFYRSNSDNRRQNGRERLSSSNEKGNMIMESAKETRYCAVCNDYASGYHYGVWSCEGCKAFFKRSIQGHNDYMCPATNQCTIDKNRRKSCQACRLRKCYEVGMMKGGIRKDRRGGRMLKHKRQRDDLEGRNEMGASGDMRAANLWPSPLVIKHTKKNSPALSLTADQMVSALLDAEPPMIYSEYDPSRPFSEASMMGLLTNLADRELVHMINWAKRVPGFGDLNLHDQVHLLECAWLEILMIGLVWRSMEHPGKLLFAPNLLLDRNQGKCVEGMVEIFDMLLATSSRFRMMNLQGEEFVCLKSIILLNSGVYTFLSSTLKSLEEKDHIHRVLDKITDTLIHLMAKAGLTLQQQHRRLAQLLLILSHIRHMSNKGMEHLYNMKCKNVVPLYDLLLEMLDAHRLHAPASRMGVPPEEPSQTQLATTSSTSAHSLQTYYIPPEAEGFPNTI
# Procedure, shortened: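 Measurements come from scintillation counting after filtration, taken 18 hours after chemicals were added to a cell-free mouse Era preparation with radioligand. Screening was duplicate at 25 uM, with concurrent positive and negative controls and confirmatory concentration series for actives.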
# [5] = molecular target: Nuclear receptor subfamily 1 group I member 2 (Homo sapiens) (UniProt O75469); assay: NVS_NR_hPXR: NovaScreen (NVS) Nuclear Receptor Binding Assay for human Pregnane X Receptor (PXR) (AID 2283365);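 note: a drop in FRET signal versus DMSO baseline means the compound binds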
# Procedure, shortened: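 Read-out: TR-FRET, human PXR, 2 h post-dosing, cell-free. Loss of signal vs DMSO taken as binding activity; 25 uM primary, concentration series secondary.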
# SERPINA7 (gene 6906) = assay: CCTE_GLTED_hTBG: CCTE's human Thyroxine-binding Globulin (TBG) Inhibition Assay, Great Lakes Toxicology and Ecology Division (GLTED) Lab (AID 2284343);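 note: active chemicals lower fluorescence versus DMSO baseline by displacing probe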
# Procedure, shortened: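 Steps: combine TBG with chemical; incubate 2 hours so that disruptors release ANSA; record fluorescence (380 ex, 475 em). Loss of signal was fitted against DMSO controls.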
# TTR (gene 7276) = assay: CCTE_GLTED_hTTR_0.125uM: CCTE's human Transthyretin (hTTR) Inhibition Assay, with 0.125uM TTR, Great Lakes Toxicology and Ecology Division (GLTED) Lab (AID 2284431; active = hit-call score of the fitted dose curve at least 0.9, where 1 is the maximum; inactive = score below 0.9;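 note: hits lower the fluorescence signal relative to DMSO baseline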)
# Procedure, shortened: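 Activity is defined as decreased ANSA fluorescence (ex 380, em 475) from human transthyretin, 0.125uM, following 2-hour chemical exposure in a cell-free setup, with DMSO as baseline.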
# [6] = molecular target: human CYP2D6, CYP2D6 (gene 1565) (UniProt P10635); assay: NVS_ADME_hCYP2D6: NovaScreen (NVS) CYP450-related Enzyme Activity (ADME) Assay for human CYP2D6 (AID 2283107)
# Procedure, shortened: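 Biochemical fluorescence assay, insect-cell-derived enzyme. Read at 1 h; inhibition taken from loss of signal against acetonitrile. Screened at 10 uM in duplicate, with concentration series for actives.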
# [7] = molecular target: human Beta-secretase (BACE), BACE1 (gene 23621) (UniProt P56817); assay: NVS_ENZ_hBACE: NovaScreen (NVS) Enzymatic Assay for human Beta-secretase (BACE) (AID 2283140);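 note: hits are inhibitors that reduce fluorescent substrate signal versus DMSO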
# Chain of human Beta-secretase (BACE), BACE1 (gene 23621) (P56817 whole entry, looked up): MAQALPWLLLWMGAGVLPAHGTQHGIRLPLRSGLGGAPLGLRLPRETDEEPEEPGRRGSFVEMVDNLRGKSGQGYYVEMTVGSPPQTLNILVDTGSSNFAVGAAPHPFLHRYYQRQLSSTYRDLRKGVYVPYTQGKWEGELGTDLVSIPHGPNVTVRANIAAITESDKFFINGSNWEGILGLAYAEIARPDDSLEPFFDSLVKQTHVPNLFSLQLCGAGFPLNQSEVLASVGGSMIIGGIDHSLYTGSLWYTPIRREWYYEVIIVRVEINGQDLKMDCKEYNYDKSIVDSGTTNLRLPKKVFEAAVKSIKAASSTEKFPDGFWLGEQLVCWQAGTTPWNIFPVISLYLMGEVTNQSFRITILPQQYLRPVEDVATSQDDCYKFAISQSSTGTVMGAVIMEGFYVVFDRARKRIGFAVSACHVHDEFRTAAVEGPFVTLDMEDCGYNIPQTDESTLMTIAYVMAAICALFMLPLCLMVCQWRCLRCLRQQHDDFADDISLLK
# Procedure, shortened: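 Enzyme activity of SF9-produced BACE1 is measured cell-free by fluorescence, 1 hour post dosing, normalised to DMSO. Screening used 25 uM in duplicate, with concentration-response follow-up for actives.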
# [8] = molecular target: human Esterase Plasma (ES), BCHE (gene 590) (UniProt P06276); assay: NVS_ENZ_hES: NovaScreen (NVS) Enzymatic Assay for human Esterase Plasma (ES) (AID 2283157)
# Chain of human Esterase Plasma (ES), BCHE (gene 590) (P06276 whole entry, looked up): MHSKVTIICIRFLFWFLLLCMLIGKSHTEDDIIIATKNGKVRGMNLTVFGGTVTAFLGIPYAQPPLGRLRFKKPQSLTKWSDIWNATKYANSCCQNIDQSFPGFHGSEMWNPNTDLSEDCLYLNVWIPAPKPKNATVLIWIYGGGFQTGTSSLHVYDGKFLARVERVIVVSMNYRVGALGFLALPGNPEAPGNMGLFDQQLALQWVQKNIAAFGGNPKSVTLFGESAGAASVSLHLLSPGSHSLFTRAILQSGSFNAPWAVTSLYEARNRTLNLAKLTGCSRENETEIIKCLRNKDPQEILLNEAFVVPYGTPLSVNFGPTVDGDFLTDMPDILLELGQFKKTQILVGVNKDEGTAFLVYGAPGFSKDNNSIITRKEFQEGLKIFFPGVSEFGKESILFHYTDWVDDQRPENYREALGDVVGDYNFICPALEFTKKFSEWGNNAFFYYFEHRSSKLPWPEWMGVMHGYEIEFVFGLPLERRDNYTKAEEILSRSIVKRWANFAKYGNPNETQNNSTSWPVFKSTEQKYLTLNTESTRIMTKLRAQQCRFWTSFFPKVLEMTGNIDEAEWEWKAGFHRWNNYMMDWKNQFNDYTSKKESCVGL
# Procedure, shortened: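 Human plasma-derived enzyme, cell-free, colorimetric readout at 0.25 h. Primary screen 25 uM in duplicate; hits (e.g. ≥30% inhibition) rerun singleton up to 50 uM. DMSO = negative control/baseline.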
# [9] = molecular target: Peroxisome proliferator-activated receptor gamma (Homo sapiens) (UniProt P37231); assay: NVS_NR_hPPARg: NovaScreen (NVS) Nuclear Receptor Binding Assay for human Peroxisome Proliferator-activated Receptor gamma (PPARg) (AID 2283370)
# Chain of Peroxisome proliferator-activated receptor gamma (Homo sapiens) (P37231 whole entry, looked up): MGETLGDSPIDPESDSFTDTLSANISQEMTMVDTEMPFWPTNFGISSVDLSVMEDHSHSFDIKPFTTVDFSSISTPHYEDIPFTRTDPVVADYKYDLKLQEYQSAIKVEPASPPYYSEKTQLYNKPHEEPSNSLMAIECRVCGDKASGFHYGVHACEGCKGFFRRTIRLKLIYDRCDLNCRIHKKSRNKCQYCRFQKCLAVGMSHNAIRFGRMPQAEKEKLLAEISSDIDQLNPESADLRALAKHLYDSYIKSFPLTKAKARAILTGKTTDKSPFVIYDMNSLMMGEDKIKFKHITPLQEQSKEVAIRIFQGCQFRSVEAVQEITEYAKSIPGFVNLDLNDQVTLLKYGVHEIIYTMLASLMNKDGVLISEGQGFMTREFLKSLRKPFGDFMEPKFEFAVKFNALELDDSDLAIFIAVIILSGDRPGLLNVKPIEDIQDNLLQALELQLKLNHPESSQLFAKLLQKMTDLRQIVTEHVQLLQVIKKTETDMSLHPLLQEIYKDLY
# Procedure, shortened: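 Extracted receptor protein, cell-free; compound incubated 2 h then fluorescence polarization read. Baseline: DMSO. Actives from 25 uM duplicate screen re-run across concentrations.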
# [10] = molecular target: human Peroxisome Proliferator-activated Receptor alpha (PPARa), PPARA (gene 5465) (UniProt Q07869); assay: NVS_NR_hPPARa: NovaScreen (NVS) Nuclear Receptor Binding Assay for human Peroxisome Proliferator-activated Receptor alpha (PPARa) (AID 2283359);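 note: activity means loss of TR-FRET signal versus DMSO baseline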
# Chain of human Peroxisome Proliferator-activated Receptor alpha (PPARa), PPARA (gene 5465) (Q07869 whole entry, looked up): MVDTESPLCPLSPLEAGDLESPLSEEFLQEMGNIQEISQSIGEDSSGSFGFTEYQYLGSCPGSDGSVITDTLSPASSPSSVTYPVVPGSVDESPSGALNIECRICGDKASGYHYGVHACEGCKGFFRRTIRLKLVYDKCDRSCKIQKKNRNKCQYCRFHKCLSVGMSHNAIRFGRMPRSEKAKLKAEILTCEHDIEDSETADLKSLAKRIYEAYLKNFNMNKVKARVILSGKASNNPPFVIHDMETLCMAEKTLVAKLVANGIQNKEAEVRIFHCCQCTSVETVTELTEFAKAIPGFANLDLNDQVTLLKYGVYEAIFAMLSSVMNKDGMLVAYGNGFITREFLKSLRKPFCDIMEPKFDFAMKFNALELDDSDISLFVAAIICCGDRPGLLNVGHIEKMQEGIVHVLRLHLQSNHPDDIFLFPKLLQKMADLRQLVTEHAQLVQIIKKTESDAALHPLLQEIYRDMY
# Procedure, shortened: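 TR-FRET signal measured at 1 h post-dosing; loss-of-signal versus DMSO negative control taken as activity. Extracted gene-protein, cell-free format. Initial single-point duplicates at 25 uM, then concentration-response retests.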
# [11] = system: Thyroperoxidase (TPO), gene 445522; assay: CCTE_Simmons_GUA_TPO: CCTE's Guaiacol Assay for Thyroperoxidase (TPO) Inhibition, Simmons Lab (AID 2283750)
# Procedure, shortened: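 Porcine thyroid microsomes (25 ug) in 200mM potassium phosphate, preincubated 30 s at 37C with compound (8 concentrations, 5 nM–87.5 uM) and 35mM guaiacol; 1mM H2O2 starts reaction. Absorbance change at 450nm over first 80 s; loss of signal versus DMSO, three replicates.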
# [12] = CCTE_Deisenroth_AIME_384WELL_CTox_Active: Cytotoxicity Assessment (CTOX) in CCTE's 384-well Estrogen Receptor Transactivation Assay with AIME metabolic competence (metabolism positive), Deisenroth Lab (AID 2284037);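 note: chemicals first conditioned 2 h by alginate-bound induced rat liver S9 before cells; activity means signal loss indicating cell death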
# Procedure, shortened: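 Chemicals pre-incubated 2 hours with alginate-immobilised phenobarbital/beta-naphthoflavone-induced male Sprague Dawley rat liver S9, then conditioned medium applied 24 hour to VM7Luc4E2 cells. Viability by fluorogenic protease substrate; 10-point series 0.002 - 200 uM.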
# [13] = molecular target: Estrogen receptor (Homo sapiens) (UniProt P03372); assay: OT_ER_ERaERa_1440: Odyssey Thera (OT) 24-hour HEK293T Protein-Complementation Assay for Estrogen Receptor-alpha/-alpha Homodimer (AID 2283349);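 note: hits raise fluorescence above DMSO for agonists and antagonists alike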
# Chain of Estrogen receptor (Homo sapiens) (P03372 whole entry, looked up, the tested form may be a part): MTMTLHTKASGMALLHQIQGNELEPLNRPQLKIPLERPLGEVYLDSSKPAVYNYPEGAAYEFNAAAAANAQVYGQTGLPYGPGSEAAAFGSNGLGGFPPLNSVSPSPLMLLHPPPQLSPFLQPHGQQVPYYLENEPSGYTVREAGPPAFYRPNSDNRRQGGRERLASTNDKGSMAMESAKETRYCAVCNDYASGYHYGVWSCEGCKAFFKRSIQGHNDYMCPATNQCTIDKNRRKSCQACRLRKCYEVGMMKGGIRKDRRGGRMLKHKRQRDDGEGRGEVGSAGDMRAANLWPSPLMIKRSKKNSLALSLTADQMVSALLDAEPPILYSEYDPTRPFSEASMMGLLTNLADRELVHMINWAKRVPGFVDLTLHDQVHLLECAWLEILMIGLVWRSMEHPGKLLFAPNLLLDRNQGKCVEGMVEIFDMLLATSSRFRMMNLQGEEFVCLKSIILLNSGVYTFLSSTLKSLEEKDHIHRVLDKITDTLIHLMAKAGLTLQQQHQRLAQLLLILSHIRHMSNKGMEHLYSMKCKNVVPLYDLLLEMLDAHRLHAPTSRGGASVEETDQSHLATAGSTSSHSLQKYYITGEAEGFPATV
# Procedure, shortened: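 Cells (HEK293T) carrying the fragment-tagged ERα LBD (aa 310-547) pair are treated with chemical for 24 hours. Nuclear and/or cytoplasmic fluorescence is then quantified on a laser scanning cytometer. Activity is scored as signal gain against DMSO.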
# [14] = molecular target: Estrogen receptor (Homo sapiens) (UniProt P03372); assay: OT_ER_ERaERa_0480: Odyssey Thera (OT) 8-hour HEK293T Protein-Complementation Assay for Estrogen Receptor-alpha/-alpha Homodimer (AID 2283351);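 note: rise in fluorescence from reassembled reporter fragments on ERα LBD homodimer in nucleus or whole cell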
# Procedure, shortened: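 Measures ERα LBD (aa 310-547) homodimer complementation in stably transfected HEK293T at 8 h post-dose, with fluorescence intensity quantified on a laser scanning cytometer relative to DMSO controls.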
# [15] = molecular target: T1, Estrogen receptor (Homo sapiens) + Estrogen receptor beta (Homo sapiens) (UniProt P03372+Q92731); assay: OT_ER_ERaERb_0480: Odyssey Thera (OT) 8-hour HEK293T Protein-Complementation Assay for Estrogen Receptor-alpha/-beta Heterodimer (AID 2283352)
# T1 sequence (P03372 whole entry, looked up, the tested form may be a part): as above
# T1 sequence (Q92731 whole entry, looked up, the tested form may be a part): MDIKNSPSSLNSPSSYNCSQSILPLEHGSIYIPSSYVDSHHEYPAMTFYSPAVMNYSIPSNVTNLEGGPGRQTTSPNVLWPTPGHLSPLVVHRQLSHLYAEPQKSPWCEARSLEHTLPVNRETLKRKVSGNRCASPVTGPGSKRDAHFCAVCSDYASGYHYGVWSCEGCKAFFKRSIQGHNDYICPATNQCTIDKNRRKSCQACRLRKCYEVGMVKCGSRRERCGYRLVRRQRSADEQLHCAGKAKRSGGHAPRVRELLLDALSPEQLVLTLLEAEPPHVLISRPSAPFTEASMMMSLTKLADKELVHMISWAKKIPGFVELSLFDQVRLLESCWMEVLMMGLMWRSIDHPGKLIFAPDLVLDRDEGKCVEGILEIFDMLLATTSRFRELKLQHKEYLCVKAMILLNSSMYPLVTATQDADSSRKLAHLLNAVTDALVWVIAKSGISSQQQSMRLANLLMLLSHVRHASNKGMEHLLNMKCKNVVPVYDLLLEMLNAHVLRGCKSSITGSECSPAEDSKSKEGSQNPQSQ
# Procedure, shortened: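 Human HEK293T cells were treated for 8 hours and receptor heterodimerisation was detected through reconstitution of a fluorescent reporter split between ER-alpha and ER-beta ligand-binding domains. Activity was analysed as gain of signal against DMSO.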
# [16] = molecular target: Androgen Receptor/SRC-1 Co-activator, AR (gene 367) (UniProt P10275); assay: OT_AR_ARSRC1_0960: Odyssey Thera (OT) 16-hour HEK293T Protein-Complementation Assay for Androgen Receptor/SRC-1 Co-activator (AID 2283353);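 note: actives raise the signal above DMSO so potency reflects increased AR and SRC-1 complex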
# Chain of Androgen Receptor/SRC-1 Co-activator, AR (gene 367) (P10275 whole entry, looked up, the tested form may be a part): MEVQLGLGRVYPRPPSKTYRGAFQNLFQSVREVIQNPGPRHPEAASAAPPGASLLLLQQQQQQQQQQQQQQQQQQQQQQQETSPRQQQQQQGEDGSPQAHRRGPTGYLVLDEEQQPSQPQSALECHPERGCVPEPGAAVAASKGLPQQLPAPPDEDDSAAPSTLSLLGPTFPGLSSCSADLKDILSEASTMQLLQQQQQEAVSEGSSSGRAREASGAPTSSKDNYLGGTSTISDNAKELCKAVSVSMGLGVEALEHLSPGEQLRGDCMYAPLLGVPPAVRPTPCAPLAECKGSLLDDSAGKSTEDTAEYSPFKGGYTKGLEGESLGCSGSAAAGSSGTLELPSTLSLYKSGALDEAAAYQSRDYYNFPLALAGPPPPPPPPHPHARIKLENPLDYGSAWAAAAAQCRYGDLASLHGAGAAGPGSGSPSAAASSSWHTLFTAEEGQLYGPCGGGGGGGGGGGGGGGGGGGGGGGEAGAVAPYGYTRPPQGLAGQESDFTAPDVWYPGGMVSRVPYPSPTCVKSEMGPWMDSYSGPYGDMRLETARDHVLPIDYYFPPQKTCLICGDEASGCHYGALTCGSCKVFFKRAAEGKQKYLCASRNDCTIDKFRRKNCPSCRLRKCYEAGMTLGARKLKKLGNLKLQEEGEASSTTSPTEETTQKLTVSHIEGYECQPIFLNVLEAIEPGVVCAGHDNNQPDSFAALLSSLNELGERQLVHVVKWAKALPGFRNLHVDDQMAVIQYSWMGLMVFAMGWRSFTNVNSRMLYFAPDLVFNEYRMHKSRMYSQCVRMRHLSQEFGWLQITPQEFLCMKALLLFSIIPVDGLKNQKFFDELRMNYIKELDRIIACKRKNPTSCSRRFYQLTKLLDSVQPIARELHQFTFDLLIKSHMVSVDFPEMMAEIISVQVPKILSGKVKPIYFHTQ
# Procedure, shortened: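 Sixteen-hour cell assay: Venus halves fused to AR and SRC-1 in HEK293T report binding. Images at 488/635 nm give an N/C ratio in the 488 nm channel over ≥400 cells, analysed as signal increase over DMSO.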
# [17] = molecular target: Androgen Receptor/SRC-1 Co-activator, AR (gene 367) (UniProt P10275); assay: OT_AR_ARSRC1_0480: Odyssey Thera (OT) 8-hour HEK293T Protein-Complementation Assay for Androgen Receptor/SRC-1 Co-activator (AID 2283354);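 note: hits raise the complementation signal above DMSO so AC50 marks enhancers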
# Procedure, shortened: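 Split-Venus PCA, stable HEK293T, AR/SRC-1 fusions; 8 h exposure. Readout: 488nm N/C fluorescence ratio, ≥400 cells/image; fitted upward vs DMSO baseline.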
# [18] = molecular target: T1, Estrogen receptor (Homo sapiens) + Estrogen receptor beta (Homo sapiens); assay: OT_ER_ERaERb_1440: Odyssey Thera (OT) 24-hour HEK293T Protein-Complementation Assay for Estrogen Receptor-alpha/-beta Homodimer (AID 2283356);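 note: heteromer of ER alpha and ER beta binding domains; hits raise reporter fluorescence and both agonists and antagonists give an increase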
# Procedure, shortened: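 24 h exposure; HEK293T PCA cells with ERα/ERβ LBD fragments; signal rise in nuclear or whole-cell fluorescence over vehicle.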
compound,measurement,setting,value
c1ccc(Nc2ccc3ccccc3c2)cc1,outcome,[1],inactive
same,outcome,[2],inactive
same,outcome,[3],inactive
O=C(O)c1cc[c]([Hg][Cl])cc1,outcome,[4],inactive
CCOC(=O)COc1ccc(Cl)cc1Cl,outcome,[5],inactive
same,AC50,SERPINA7 (gene 6906),24.6 µM (active)
same,AC50,TTR (gene 7276),19.4 µM (active)
Nc1ccc(-c2ccc(N)c(N)c2)cc1N,AC50,[6],4.48 µM (active)
same,AC50,[7],10.2 µM (active)
same,AC50,[8],29.1 µM (active)
O=C(O)CCl,outcome,[9],inactive
Nc1ccccc1,outcome,[10],inactive
same,AC50,[11],9.69 µM (active)
same,outcome,[12],inactive
c1ccc2c(c1)CCCC2,outcome,[13],inactive
same,outcome,[14],inactive
same,outcome,[15],inactive
same,outcome,[16],inactive
same,outcome,[17],inactive
same,outcome,[18],inactive
